Source: PubChem BioAssay AID1159580 (chemical genetic matrix, 2015)
The whole screen tested about 5,500 compounds, of which about 2,000 (36%) were called active. About 18% were inconclusive and are not listed. Rule as the data show it: active = normalized growth mostly below about 0.91 (no sharp cut-off); inconclusive = no clear call, values can overlap the other calls; inactive = mostly above about 0.92. This is one part of the list.

Experiment: chemical genetic growth profiling, strain panel (AID 1159580);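 also: tested at 20 µM; growth read once vehicle control cultures reached saturation at 30 °C; 1 = growth at the plate median or of vehicle wells; lower values mean less growth of the strain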
Conditions: growth OD
[1] = S. cerevisiae deletion strains, locus YAL013W, strain DEP1, active compounds read low
[2] = S. cerevisiae deletion strains, locus YGR229C, strain SMI1, active compounds read low
[3] = S. cerevisiae deletion strains, locus YMR263W, strain SAP30, active compounds read low
[4] = S. cerevisiae deletion strains, locus YMR307W, strain GAS1, active compounds read low
[5] = S. cerevisiae deletion strains, locus YNL128W, strain TEP1, active compounds read low
[6] = S. cerevisiae deletion strains, locus YPL241C, strain CIN2, active compounds read low

Measured: normalized growth

CC(C)(C)NC[C@H](O)COc1nsnc1N1CCOCC1
inactive: [1] 1.01 | S. cerevisiae deletion strains, locus YAL040C, strain CLN3, active compounds read low 1.03 | S. cerevisiae deletion strains, locus YCL061C, strain MRC1 (second series), active compounds read low 1 | S. cerevisiae deletion strains, locus YDR363W, strain ESC2, active compounds read low 0.989 | S. cerevisiae deletion strains, locus YER002W, strain NOP16, active compounds read low 0.998 | [2] 1.03 | [3] 0.993 | [4] 0.992 | [5] 0.995 | S. cerevisiae deletion strains, locus YNL175C, strain NOP13, active compounds read low 0.997 | S. cerevisiae deletion strains, locus YNL197C, strain WHI3, active compounds read low 0.99 | S. cerevisiae deletion strains, locus YNL224C, strain SQS1, active compounds read low 0.988 | S. cerevisiae deletion strains, locus YOR083W, strain WHI5 (second series), active compounds read low 0.996 | [6] 1

CCS(=O)CCSP(=O)(OC)OC (stereo not given)
inactive: [1] 1.01 | S. cerevisiae deletion strains, locus YBR021W, strain FUR4, active compounds read low 1 | S. cerevisiae deletion strains, locus YBR229C, strain ROT2, active compounds read low 1.02 | S. cerevisiae deletion strains, locus YCL029C, strain bik1, active compounds read low 1 | S. cerevisiae deletion strains, locus YDL035C, strain GPR1, active compounds read low 1.01 | S. cerevisiae deletion strains, locus YDL074C, strain BRE1, active compounds read low 0.998 | S. cerevisiae deletion strains, locus YDL101C, strain DUN1, active compounds read low 1.01 | S. cerevisiae deletion strains, locus YDL134C, strain PPH21, active compounds read low 1.01 | S. cerevisiae deletion strains, locus YDL185W, strain tfp1, active compounds read low 1.01 | S. cerevisiae deletion strains, locus YDL192W, strain arf1, active compounds read low 1 | S. cerevisiae deletion strains, locus YDR101C, strain arx1, active compounds read low 1 | S. cerevisiae deletion strains, locus YDR150W, strain NUM1, active compounds read low 1.01 | S. cerevisiae deletion strains, locus YDR162C, strain NBP2, active compounds read low 1.03 | S. cerevisiae deletion strains, locus YDR318W, strain mcm21, active compounds read low 1.01 | S. cerevisiae deletion strains, locus YDR388W, active compounds read low 1.01 | S. cerevisiae deletion strains, locus YDR502C, strain sam2, active compounds read low 0.995 | S. cerevisiae deletion strains, locus YEL061C, strain CIN8, active compounds read low 1.02 | S. cerevisiae deletion strains, locus YER110C, active compounds read low 1.01 | S. cerevisiae deletion strains, locus YER155C, strain BEM2, active compounds read low 1.02 | S. cerevisiae deletion strains, locus YER167W, strain BCK2, active compounds read low 1.02 | S. cerevisiae deletion strains, locus YGL078C, strain dbp3, active compounds read low 1.01 | S. cerevisiae deletion strains, locus YGL086W, strain mad1, active compounds read low 1 | S. cerevisiae deletion strains, locus YGL248W, strain PDE1, active compounds read low 1.01 | S. cerevisiae deletion strains, locus YGR078C, strain PAC10, active compounds read low 1.02 | S. cerevisiae deletion strains, locus YGR135W, strain pre9, active compounds read low 1.01 | [2] 0.999 | S. cerevisiae deletion strains, locus YGR252W, strain gcn5, active compounds read low 0.945 | S. cerevisiae deletion strains, locus YHR030C, strain SLT2, active compounds read low 1 | S. cerevisiae deletion strains, locus YHR079C, strain IRE1 (second series), active compounds read low 1.01 | S. cerevisiae deletion strains, locus YHR094C, strain hxt1, active compounds read low 1.01 | S. cerevisiae deletion strains, locus YHR129C, strain ARP1, active compounds read low 1.02 | S. cerevisiae deletion strains, locus YHR200W, strain rpn10, active compounds read low 1 | S. cerevisiae deletion strains, locus YIL066C, strain RNR3, active compounds read low 1.03 | S. cerevisiae deletion strains, locus YIL073C, strain SPO22, active compounds read low 1.06 | S. cerevisiae deletion strains, locus YIL125W, strain kgd1, active compounds read low 0.997 | S. cerevisiae deletion strains, locus YIR030C, strain dcg1, active compounds read low 1.01 | S. cerevisiae deletion strains, locus YJL095W, strain BCK1, active compounds read low 1.03 | S. cerevisiae deletion strains, locus YJL134W, strain LCB3, active compounds read low 1.01 | S. cerevisiae deletion strains, locus YJL168C, strain set2, active compounds read low 1 | S. cerevisiae deletion strains, locus YJL187C, strain SWE1 (second series), active compounds read low 1.02 | S. cerevisiae deletion strains, locus YJR043C, strain POL32, active compounds read low 1.02 | S. cerevisiae deletion strains, locus YJR075W, strain HOC1, active compounds read low 0.99 | S. cerevisiae deletion strains, locus YKL009W, strain mrt4, active compounds read low 0.977 | S. cerevisiae deletion strains, locus YKL068W, active compounds read low 1 | S. cerevisiae deletion strains, locus YKL085W, strain MDH1 (second series), active compounds read low 1.01 | S. cerevisiae deletion strains, locus YKL085W, strain MDH1, active compounds read low 1.01 | S. cerevisiae deletion strains, locus YKL190W, strain CNB1, active compounds read low 1.01 | S. cerevisiae deletion strains, locus YKR001C, strain vps1, active compounds read low 1 | S. cerevisiae deletion strains, locus YLR039C, strain RIC1, active compounds read low 1.04 | S. cerevisiae deletion strains, locus YLR058C, strain SHM2, active compounds read low 1.02 | S. cerevisiae deletion strains, locus YLR102C, strain apc9, active compounds read low 1 | S. cerevisiae deletion strains, locus YLR262C, strain YPT6, active compounds read low 1.02 | S. cerevisiae deletion strains, locus YLR268W, strain sec22, active compounds read low 0.999 | S. cerevisiae deletion strains, locus YLR330W, strain CHS5, active compounds read low 1.01 | S. cerevisiae deletion strains, locus YLR342W, strain FKS1 (second series), active compounds read low 1.02 | S. cerevisiae deletion strains, locus YLR371W, strain rom2, active compounds read low 0.999 | S. cerevisiae deletion strains, locus YLR418C, strain cdc73, active compounds read low 0.984 | S. cerevisiae deletion strains, locus YML016C, strain PPZ1, active compounds read low 1.01 | S. cerevisiae deletion strains, locus YML032C, strain rad52, active compounds read low 1.01 | S. cerevisiae deletion strains, locus YML124C, strain tub3, active compounds read low 1.01 | S. cerevisiae deletion strains, locus YMR078C, strain ctf18, active compounds read low 1.01 | S. cerevisiae deletion strains, locus YMR223W, strain ubp8, active compounds read low 1 | [3] 1.02 | [4] 1 | S. cerevisiae deletion strains, locus YNL067W, strain RPL9B, active compounds read low 1.01 | [5] 1.02 | S. cerevisiae deletion strains, locus YNL153C, strain GIM3, active compounds read low 1.01 | S. cerevisiae deletion strains, locus YNL233W, strain BNI4, active compounds read low 1.01 | S. cerevisiae deletion strains, locus YNL250W, strain rad50, active compounds read low 1.01 | S. cerevisiae deletion strains, locus YNL271C, strain bni1, active compounds read low 1 | S. cerevisiae deletion strains, locus YNL298W, strain CLA4, active compounds read low 1.01 | S. cerevisiae deletion strains, locus YNL307C, strain MCK1, active compounds read low 1.01 | S. cerevisiae deletion strains, locus YNL322C, strain KRE1, active compounds read low 1.01 | S. cerevisiae deletion strains, locus YNR052C, strain pop2, active compounds read low 1 | S. cerevisiae deletion strains, locus YOL006C, strain TOP1, active compounds read low 1.01 | S. cerevisiae deletion strains, locus YOL012C, strain htz1 0.877 | S. cerevisiae deletion strains, locus YOL147C, strain pex11, active compounds read low 1 | S. cerevisiae deletion strains, locus YOR061W, strain CKA2, active compounds read low 1.01 | S. cerevisiae deletion strains, locus YOR069W, strain VPS5, active compounds read low 1 | S. cerevisiae deletion strains, locus YOR136W, strain idh2, active compounds read low 1 | S. cerevisiae deletion strains, locus YOR144C, strain elg1, active compounds read low 1.01 | S. cerevisiae deletion strains, locus YOR184W, strain ser1, active compounds read low 1 | S. cerevisiae deletion strains, locus YOR316C, strain cot1, active compounds read low 1 | S. cerevisiae deletion strains, locus YPL055C, strain LGE1, active compounds read low 1.01 | [6] 1.01 | S. cerevisiae deletion strains, locus YPR119W, strain clb2, active compounds read low 1.01 | S. cerevisiae deletion strains, locus YPR141C, strain kar3, active compounds read low 0.997 | S. cerevisiae deletion strains, locus YPR163C, strain tif3, active compounds read low 1.01 | S. cerevisiae deletion strains, locus YPR167C, strain met16, active compounds read low 0.998 | S. cerevisiae deletion strains, strain wtn01, active compounds read low 0.996 | S. cerevisiae strains, strain wild type, active compounds read low 1.01
